Compound activity from PubChem.
In the library only some 2.4% were active in any assay of this set; here they are far more common.
M1 ag: human M1 muscarinic receptor agonism; P11229; AID 588814; CHO-K1 hM1, Fluo-8 calcium fluorescence, agonist mode; 0% DMSO, 100% acetylcholine EC100; actives 0.33% (n = 360,000); activation, % at 3 µM;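 active = activation above the run's mean compound activation plus 3 SD, cut at about 16% in these data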;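 note: peak over basal fluorescence ratio within a 140 s kinetic read after compound addition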
Target sequence (P11229 whole entry, looked up): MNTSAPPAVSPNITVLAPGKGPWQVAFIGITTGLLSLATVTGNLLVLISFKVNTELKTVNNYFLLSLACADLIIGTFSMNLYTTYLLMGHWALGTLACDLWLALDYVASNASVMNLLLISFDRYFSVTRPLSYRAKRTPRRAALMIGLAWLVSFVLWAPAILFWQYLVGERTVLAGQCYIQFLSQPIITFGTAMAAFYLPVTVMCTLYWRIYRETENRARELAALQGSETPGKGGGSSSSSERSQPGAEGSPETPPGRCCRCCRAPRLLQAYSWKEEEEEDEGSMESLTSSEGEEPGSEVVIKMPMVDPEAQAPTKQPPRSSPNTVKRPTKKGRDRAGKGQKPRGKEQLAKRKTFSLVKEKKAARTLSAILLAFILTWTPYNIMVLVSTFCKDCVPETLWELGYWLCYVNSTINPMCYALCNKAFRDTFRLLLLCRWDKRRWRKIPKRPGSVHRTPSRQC
CHRM1 antagonist: blocks human M1 muscarinic receptor | P11229 | AID 588852 | CHO-K1 hM1, Fluo-8 calcium fluorescence, ACh EC80 antagonist | actives 1.3% (n = 360,000) | inhibition, % at 3 µM;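 active = percent inhibition above its own plate's cutoff, namely the mean of that plate's compound wells plus 3 SD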;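 note: peak over basal fluorescence ratio during 140 s after agonist addition; 0% = ACh EC80 plus DMSO and 100% = DMSO alone without agonist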
M1 ag parental: counter-screen for M1 agonists: effect in parental CHO-K1 cells. actives 0.48% (n = 360,000). Fluo-8 calcium fluorescence; scaled to maximal ATP response, vehicle zero. activation, % at 3 µM; in the data active = activation above about 15%;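 note: untransfected CHO-K1 host cells lacking M1 receptor as counterscreen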
CHO-K1 Ca antag: nonselective inhibitor or artifact in parental CHO-K1 cells | AID 602250 | actives 0.6% (n = 360,000) | ATP-induced calcium, Fluo-8 fluorescence | inhibition, % at 3 µM;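 active = inhibition above a per-plate cutoff, the plate's mean sample inhibition plus 3 SD, cut at about 24% in these data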;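 note: 0% = DMSO plus EC80 ATP and 100% = DMSO alone without ATP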
M1 PAM parental: M1 PAM counterscreen hit in parental CHO-K1 cells; AID 602247; ATP EC20, Fluo-8 calcium fluorescence; 0% at ATP EC20, 100% at ATP max; actives 0.02% (n = 360,000); activation, % at 3 µM;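 active = activation above the run cutoff, the mean activation of all test compounds plus 3 SD, cut at about 40% in these data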;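 note: peak over basal fluorescence ratio in a 140 s read after ATP addition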
M1 PAM: human CHRM1 positive allosteric modulation. AID 588819. actives 0.088% (n = 360,000). activation, % at 3 µM. P11229. CHO-K1 hM1, Fluo-8 calcium fluorescence, ACh EC20; 0% = ACh EC20, 100% = maximal ACh; in the data active = activation above about 19%, passing the limit was not always enough
An asterisk follows results filed as active.

SMILES	M1 ag	CHRM1 antagonist	M1 ag parental	CHO-K1 Ca antag	M1 PAM parental	M1 PAM
COC(=O)c1ccccc1NC(=O)CCc1ccccc1	-7.0	-9.3	-0.2	24.1*	-11.7	4.0
Cc1csc2ncc(C(=O)NC(C)c3ccccc3)c(=O)n12 (stereo not drawn)	3.4	0.8	15.7*	14.1	4.4	-0.7
c1ccc(C(c2ccccc2)c2noc(CN3CCN(CC4CC4)CC3)n2)cc1	-7.7	93.5*	0.1	13.0	6.9	-26.9
Cc1ccc(N/C(N)=N/c2nc(C)cc(N3CCCCC3)n2)c(C)c1	-10.3	33.7*	10.5	25.2*	3.6	-31.7
Cn1c(SCC(N)=O)nnc1-c1ccc(S(=O)(=O)N2CCCC2)cc1	-7.2	-2.0	1.0	-1.7	12.2	3.3
CC(C)[C@H](NS(=O)(=O)c1ccccc1F)C(=O)OCC(=O)Nc1cccc(S(N)(=O)=O)c1	-3.8	-2.8	0.8	-9.6	10.2	4.0
OCCC1CN(Cc2cnc(-c3ccccc3)s2)CCN1C1CCCC1 (stereo not drawn)	-9.7	38.8*	-0.1	13.5	-10.4	-27.7
CCOC(=O)C1CCCN(C(=O)c2ccc(Cl)cc2)C1 (stereo not drawn)	-7.6	1.6	0.4	-20.2	10.4	2.6
CC(C)NC(=O)C(Sc1ccccc1)c1ccccc1 (stereo not drawn)	-2.1	0.1	-0.1	23.8*	-7.7	5.8
CCOC(=O)c1sc(NC(=O)Nc2ccccc2Cl)cc1C	-1.2	17.8	12.1	22.0	-1.4	-12.7
O=C(CNC(=O)c1ccc(Br)o1)NC12CC3CC(CC(C3)C1)C2	4.1	5.8	1.2	-5.9	-1.0	15.2
O=c1c2cc([N+](=O)[O-])ccc2nc2n1CCCC2	-4.7	5.4	1.2	-6.5	7.1	3.2
COc1ccc(/C=C2\SC(=O)NC2=S)cc1OC	7.0	15.0	20.9*	11.2	11.5	-9.2
O=C1[C@H]2[C@@H](c3ccc(Cl)cc3)N3C(=O)N(c4cccc(Br)c4)C(=O)[C@@]3(Cc3ccc(Cl)cc3)[C@H]2C(=O)N1C1CCCCC1	-7.5	-1.2	0.7	-18.9	14.4	-0.3
COc1cc(C2CC(=O)C=C(O)C2)cc(OC)c1OC (stereo not drawn)	0.9	-3.1	-0.6	24.8*	-8.5	5.1
C[N+](C)(C)CC/C=C1/c2ccccc2CSc2ccccc21	-5.1	96.1*	0.2	-12.3	12.6	-23.9
c1ccc(COc2ccc(OCCCNC3CCCC3)cc2)cc1	3.4	28.7*	6.3	0.9	17.6	-23.2
COc1cc(NC(=O)CSc2nc(=O)n(CCN3CCOCC3)c3c2CCCC3)cc(OC)c1	-6.9	-4.7	-0.7	-1.1	-3.6	9.8
Cc1ccc(CC(NC(=O)c2ccccc2)C(=O)NC(Cc2ccccc2)C(=O)O)cc1 (stereo not drawn)	-1.8	0.4	0.7	-6.0	18.9	-2.5
Cc1ccc(NN2C(=O)C=C(c3ccc(Cl)cc3)C2=O)cc1	7.2	29.3	4.7	30.6*	4.5	-1.5
CC1Sc2ccc(S(=O)(=O)N3CCC(C(=O)NCC(C)c4ccccc4)CC3)cc2NC1=O (stereo not drawn)	1.4	46.5*	15.5*	5.5	-13.4	-16.8
OC(CNCCNc1ncccc1C(F)(F)F)Cn1ccc2ccccc21 (stereo not drawn)	19.6*	0.2	6.2	-15.4	21.8	-3.0
CCCS(=O)(=O)NC(=O)C1(C)CCCN(C(=O)c2ccc3ccccc3c2)C1 (stereo not drawn)	0.0	-26.2	0.7	1.0	15.9	15.7
CC1(C(=O)NCc2ccccc2)CCC(=O)N1CCOc1ccccc1 (stereo not drawn)	-5.1	13.2	0.1	26.6*	-7.8	-4.1
CC(C)(C)c1ccc(-c2cn(-c3ccc(Br)cc3)c3[n+]2CCCS3)cc1	-9.8	79.4*	2.7	16.8	12.8	-27.9
SMILES	M1 ag	CHRM1 antagonist	M1 ag parental	CHO-K1 Ca antag	M1 PAM parental	M1 PAM
COC(=O)c1ccc(N2CCOCC2)c(NC(=O)c2cccnc2)c1	-2.6	-7.7	2.5	2.9	9.9	6.9
COc1ccc(CN2C[C@@H](CO)O[C@@H](n3cnc4c(N5CCN(c6ccccc6)CC5)ncnc43)C2)cc1	3.5	3.1	9.5	1.1	8.4	-13.7
COc1ccc(NS(=O)(=O)c2ccc(C(=O)NCC3(N4CCOCC4)CCCCC3)cc2)cc1	15.3	-6.9	15.5*	-11.8	17.2	4.2
Cc1ccc(-c2csc(N3CCC(C(N)=O)CC3)n2)cc1	0.1	-6.2	0.8	3.3	10.2	11.1
Cc1cc(OCCn2ccnc2)cc(C(C)C)c1	-8.8	73.7*	0.1	2.3	-11.1	-22.5
CN1CCN(C(=O)/C(=C\c2ccccc2)c2ccccc2)CC1	-6.2	98.7*	0.2	5.0	5.6	-25.6
CCC(OC(=O)c1ccco1)C(=O)NCc1ccc2c(c1)OCO2 (stereo not drawn)	-4.5	4.8	-0.4	-6.2	6.8	-4.6
O=C(OCC#CCSc1nnc(-c2ccncc2)o1)c1cccs1	-7.7	1.1	17.4*	-6.2	18.0	5.0
CCOc1cccc(C(=O)NC(=S)Nc2ccccc2)c1	-10.2	-2.7	0.1	-7.2	17.9	-3.5
COc1ccc(OC)c(S(=O)(=O)N2CCN(C34CC5CC(CC(C5)C3)C4)CC2)c1	-5.8	47.8*	0.7	-2.0	1.5	-20.1
COc1cc2c(cc1OC)C(c1cc(OC)c(OC)c(OC)c1)C1(O)C(=O)OCC1(O)C2 (stereo not drawn)	-1.5	-5.1	0.1	-10.5	-5.0	2.1
CCOc1ccc(CSc2nc(C)cc(COC)c2C#N)cc1OCC	-7.6	0.6	8.0	-5.6	11.3	-2.4
O=C(CCC(=O)N1CCN(c2ccc(F)cc2)CC1)N1CCN(c2ccc(F)cc2)CC1	-0.9	-8.5	6.7	-5.1	8.5	1.2
COc1cc(/C=C/C(=O)CC(=O)/C=C/c2ccc(O)c(OC)c2)ccc1O	18.9*	23.9	19.1*	29.5*	-14.9	-20.4
O=C(Nc1ccc(Oc2ccccc2)cc1)C1CCN(c2c3c(nc4ncnn24)CCC3)CC1	1.1	36.1*	2.7	4.8	3.8	-15.7
Cn1c(-c2ccc3c(c2)OCO3)cnc1NCc1ccccc1Cl	-4.9	94.3*	3.2	-8.1	7.6	-22.8
O=c1c2cc(F)ccc2sn1-c1ccccc1	9.7	5.3	19.1*	-9.2	10.0	1.4
COc1ccccc1C(=O)Nc1ccc2c(c1)OCCO2	-3.0	-4.7	0.6	-6.2	-2.0	3.8
